# According to ChEMBL document CHEMBL1961873, “Compounds: GSK PKIS; Assays: Nanosyn kinase panel” (2012):
# Columns and labels:
# [1] = molecular target: Death-associated protein kinase 1 (Homo sapiens) (UniProt P53355); details: at 1 µM;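 further: each value is a mean inhibition figure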
# [2] = molecular target: T1, Serine/threonine-protein kinase DCLK2 (Homo sapiens) (UniProt Q8N568); details: at 0.1 µM
# T1 sequence (whole entry): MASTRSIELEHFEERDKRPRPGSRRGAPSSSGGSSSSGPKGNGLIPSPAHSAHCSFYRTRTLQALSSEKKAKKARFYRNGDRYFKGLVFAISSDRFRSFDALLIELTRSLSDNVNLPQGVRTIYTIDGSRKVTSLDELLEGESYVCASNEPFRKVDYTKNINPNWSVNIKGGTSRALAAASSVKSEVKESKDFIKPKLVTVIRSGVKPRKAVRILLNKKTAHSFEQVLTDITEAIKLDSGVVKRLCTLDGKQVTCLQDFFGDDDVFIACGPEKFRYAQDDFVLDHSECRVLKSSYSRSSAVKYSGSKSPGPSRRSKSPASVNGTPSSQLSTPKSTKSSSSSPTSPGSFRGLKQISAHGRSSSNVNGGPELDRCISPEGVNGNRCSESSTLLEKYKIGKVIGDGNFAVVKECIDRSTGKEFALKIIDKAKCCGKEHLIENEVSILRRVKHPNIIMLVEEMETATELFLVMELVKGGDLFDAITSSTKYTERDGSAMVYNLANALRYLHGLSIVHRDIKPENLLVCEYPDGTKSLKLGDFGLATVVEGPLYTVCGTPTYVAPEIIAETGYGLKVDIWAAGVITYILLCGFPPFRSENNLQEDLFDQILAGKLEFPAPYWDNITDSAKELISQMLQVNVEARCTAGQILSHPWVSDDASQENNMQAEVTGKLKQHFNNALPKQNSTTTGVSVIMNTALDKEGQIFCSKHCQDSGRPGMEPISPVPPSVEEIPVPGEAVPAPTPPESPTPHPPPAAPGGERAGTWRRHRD
# [3] = molecular target: T1, Serine/threonine-protein kinase DCLK2 (Homo sapiens); details: at 1 µM
# [4] = molecular target: MAP kinase-activated protein kinase 2 (Homo sapiens) (UniProt P49137); details: at 0.1 µM
# Sequence of MAP kinase-activated protein kinase 2 (Homo sapiens) (P49137 whole entry, looked up): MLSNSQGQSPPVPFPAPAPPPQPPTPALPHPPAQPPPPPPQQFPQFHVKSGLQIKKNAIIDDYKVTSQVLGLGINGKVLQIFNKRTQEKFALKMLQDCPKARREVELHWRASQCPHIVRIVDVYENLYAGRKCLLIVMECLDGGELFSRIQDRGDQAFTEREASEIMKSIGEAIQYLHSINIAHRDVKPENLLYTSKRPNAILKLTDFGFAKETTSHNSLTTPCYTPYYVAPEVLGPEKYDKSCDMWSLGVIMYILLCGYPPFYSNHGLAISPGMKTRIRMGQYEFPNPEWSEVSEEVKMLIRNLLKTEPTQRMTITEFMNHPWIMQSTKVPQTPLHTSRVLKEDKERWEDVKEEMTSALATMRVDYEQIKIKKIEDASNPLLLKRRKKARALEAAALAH
# [5] = molecular target: MAP kinase-activated protein kinase 2 (Homo sapiens) (UniProt P49137); details: at 1 µM
# [6] = molecular target: MAP kinase-activated protein kinase 3 (Homo sapiens) (UniProt Q16644); details: at 0.1 µM
# [7] = molecular target: MAP kinase-activated protein kinase 3 (Homo sapiens) (UniProt Q16644); details: at 1 µM
# [8] = molecular target: Serine/threonine-protein kinase MARK1 (Homo sapiens) (UniProt Q9P0L2); details: at 0.1 µM
# Sequence of Serine/threonine-protein kinase MARK1 (Homo sapiens) (Q9P0L2 whole entry, looked up): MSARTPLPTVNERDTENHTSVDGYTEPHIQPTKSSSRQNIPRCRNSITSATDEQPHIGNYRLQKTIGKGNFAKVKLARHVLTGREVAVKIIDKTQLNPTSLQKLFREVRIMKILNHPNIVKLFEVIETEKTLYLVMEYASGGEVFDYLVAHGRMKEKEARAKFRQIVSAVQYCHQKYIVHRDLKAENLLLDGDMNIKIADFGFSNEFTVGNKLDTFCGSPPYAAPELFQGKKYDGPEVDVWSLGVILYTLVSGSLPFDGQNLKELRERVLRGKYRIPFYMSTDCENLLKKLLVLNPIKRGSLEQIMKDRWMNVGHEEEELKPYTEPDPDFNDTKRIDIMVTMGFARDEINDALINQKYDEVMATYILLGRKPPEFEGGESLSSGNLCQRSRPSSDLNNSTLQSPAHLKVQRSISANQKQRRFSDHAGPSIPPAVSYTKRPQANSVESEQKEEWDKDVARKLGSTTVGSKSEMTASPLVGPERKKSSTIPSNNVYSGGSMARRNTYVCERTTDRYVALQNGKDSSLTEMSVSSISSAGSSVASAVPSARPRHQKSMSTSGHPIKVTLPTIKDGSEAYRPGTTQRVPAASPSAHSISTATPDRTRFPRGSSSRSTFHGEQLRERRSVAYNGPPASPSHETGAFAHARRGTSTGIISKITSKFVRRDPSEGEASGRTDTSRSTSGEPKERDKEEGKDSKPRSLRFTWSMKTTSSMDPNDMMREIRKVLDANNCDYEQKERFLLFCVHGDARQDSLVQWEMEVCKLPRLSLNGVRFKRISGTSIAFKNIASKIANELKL
# [9] = molecular target: Serine/threonine-protein kinase MARK1 (Homo sapiens) (UniProt Q9P0L2); details: at 1 µM
# [10] = molecular target: MAP/microtubule affinity-regulating kinase 3 (Homo sapiens) (UniProt P27448); details: at 0.1 µM
# Sequence of MAP/microtubule affinity-regulating kinase 3 (Homo sapiens) (P27448 whole entry, looked up): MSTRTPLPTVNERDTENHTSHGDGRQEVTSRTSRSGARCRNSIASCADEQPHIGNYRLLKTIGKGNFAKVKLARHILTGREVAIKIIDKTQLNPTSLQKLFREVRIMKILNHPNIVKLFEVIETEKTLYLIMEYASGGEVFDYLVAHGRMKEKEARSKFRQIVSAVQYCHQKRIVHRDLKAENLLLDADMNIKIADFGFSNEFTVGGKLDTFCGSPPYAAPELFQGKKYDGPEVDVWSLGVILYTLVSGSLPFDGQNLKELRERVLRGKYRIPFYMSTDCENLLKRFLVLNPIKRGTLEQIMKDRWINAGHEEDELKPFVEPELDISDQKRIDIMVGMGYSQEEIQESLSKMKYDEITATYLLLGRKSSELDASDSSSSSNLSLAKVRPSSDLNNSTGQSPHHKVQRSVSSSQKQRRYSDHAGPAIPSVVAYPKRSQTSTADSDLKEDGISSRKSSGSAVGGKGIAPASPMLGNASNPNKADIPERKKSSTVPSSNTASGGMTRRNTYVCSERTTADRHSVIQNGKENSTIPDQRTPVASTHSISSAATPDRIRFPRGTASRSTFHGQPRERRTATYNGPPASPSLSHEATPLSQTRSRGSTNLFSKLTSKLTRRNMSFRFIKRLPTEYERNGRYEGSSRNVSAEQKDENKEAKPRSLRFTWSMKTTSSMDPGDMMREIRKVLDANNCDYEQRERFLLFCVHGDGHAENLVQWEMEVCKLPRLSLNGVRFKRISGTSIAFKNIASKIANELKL
# [11] = molecular target: MAP/microtubule affinity-regulating kinase 3 (Homo sapiens) (UniProt P27448); details: at 1 µM
# [12] = molecular target: T2, MAP/microtubule affinity-regulating kinase 4 (Homo sapiens) (UniProt Q96L34); details: at 0.1 µM
# T2 sequence (whole entry): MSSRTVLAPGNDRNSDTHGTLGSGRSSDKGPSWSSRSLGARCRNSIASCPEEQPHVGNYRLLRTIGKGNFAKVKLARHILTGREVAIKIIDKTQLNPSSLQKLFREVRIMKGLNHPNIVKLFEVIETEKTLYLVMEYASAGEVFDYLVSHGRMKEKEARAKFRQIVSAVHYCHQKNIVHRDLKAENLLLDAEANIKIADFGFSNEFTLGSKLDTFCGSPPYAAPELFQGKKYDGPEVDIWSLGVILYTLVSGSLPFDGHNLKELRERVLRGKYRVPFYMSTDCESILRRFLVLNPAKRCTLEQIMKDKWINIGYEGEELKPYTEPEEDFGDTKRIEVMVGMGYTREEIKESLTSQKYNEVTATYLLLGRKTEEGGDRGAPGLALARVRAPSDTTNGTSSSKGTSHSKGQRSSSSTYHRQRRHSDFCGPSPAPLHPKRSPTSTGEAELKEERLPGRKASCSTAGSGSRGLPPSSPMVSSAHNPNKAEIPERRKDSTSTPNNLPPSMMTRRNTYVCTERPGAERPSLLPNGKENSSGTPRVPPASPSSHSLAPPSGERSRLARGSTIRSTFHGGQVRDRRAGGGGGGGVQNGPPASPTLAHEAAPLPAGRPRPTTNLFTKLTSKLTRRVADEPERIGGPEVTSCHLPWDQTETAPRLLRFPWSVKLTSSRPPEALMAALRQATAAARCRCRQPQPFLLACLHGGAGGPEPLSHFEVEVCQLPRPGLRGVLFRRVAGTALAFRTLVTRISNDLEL
# [13] = molecular target: T2, MAP/microtubule affinity-regulating kinase 4 (Homo sapiens); details: at 1 µM
# [14] = molecular target: Maternal embryonic leucine zipper kinase (Homo sapiens) (UniProt Q14680); details: at 0.1 µM
# Sequence of Maternal embryonic leucine zipper kinase (Homo sapiens) (Q14680 whole entry, looked up): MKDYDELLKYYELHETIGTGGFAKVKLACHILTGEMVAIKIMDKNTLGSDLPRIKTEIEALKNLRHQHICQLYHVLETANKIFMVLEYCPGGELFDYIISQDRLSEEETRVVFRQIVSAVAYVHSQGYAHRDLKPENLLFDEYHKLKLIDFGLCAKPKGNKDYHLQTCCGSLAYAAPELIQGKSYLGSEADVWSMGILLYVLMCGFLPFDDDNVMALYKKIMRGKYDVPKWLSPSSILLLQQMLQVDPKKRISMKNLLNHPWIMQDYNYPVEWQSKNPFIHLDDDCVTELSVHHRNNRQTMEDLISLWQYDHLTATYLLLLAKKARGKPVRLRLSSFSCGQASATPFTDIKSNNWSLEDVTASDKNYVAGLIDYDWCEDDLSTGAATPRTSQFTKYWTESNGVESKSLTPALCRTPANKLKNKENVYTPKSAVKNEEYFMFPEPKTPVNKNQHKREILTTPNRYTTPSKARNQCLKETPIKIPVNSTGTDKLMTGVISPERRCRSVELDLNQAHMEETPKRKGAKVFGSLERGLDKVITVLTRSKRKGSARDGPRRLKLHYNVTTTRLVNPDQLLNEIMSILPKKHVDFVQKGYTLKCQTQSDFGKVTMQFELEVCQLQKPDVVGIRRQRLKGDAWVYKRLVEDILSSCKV
# [15] = molecular target: Maternal embryonic leucine zipper kinase (Homo sapiens) (UniProt Q14680); details: at 1 µM
# [16] = molecular target: MAP kinase-interacting serine/threonine-protein kinase 1 (Homo sapiens) (UniProt Q9BUB5); details: at 0.1 µM
# [17] = molecular target: MAP kinase-interacting serine/threonine-protein kinase 1 (Homo sapiens) (UniProt Q9BUB5); details: at 1 µM
# [18] = molecular target: MAP kinase-interacting serine/threonine-protein kinase 2 (Homo sapiens) (UniProt Q9HBH9); details: at 0.1 µM
# [19] = molecular target: MAP kinase-interacting serine/threonine-protein kinase 2 (Homo sapiens) (UniProt Q9HBH9); details: at 1 µM
# [20] = molecular target: Serine/threonine-protein kinase MARK2 (Homo sapiens) (UniProt Q7KZI7); details: at 0.1 µM;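 further: mean percent inhibition of PAR-1Balpha kinase activity, reported from the GSK PKIS screen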
# Sequence of Serine/threonine-protein kinase MARK2 (Homo sapiens) (Q7KZI7 whole entry): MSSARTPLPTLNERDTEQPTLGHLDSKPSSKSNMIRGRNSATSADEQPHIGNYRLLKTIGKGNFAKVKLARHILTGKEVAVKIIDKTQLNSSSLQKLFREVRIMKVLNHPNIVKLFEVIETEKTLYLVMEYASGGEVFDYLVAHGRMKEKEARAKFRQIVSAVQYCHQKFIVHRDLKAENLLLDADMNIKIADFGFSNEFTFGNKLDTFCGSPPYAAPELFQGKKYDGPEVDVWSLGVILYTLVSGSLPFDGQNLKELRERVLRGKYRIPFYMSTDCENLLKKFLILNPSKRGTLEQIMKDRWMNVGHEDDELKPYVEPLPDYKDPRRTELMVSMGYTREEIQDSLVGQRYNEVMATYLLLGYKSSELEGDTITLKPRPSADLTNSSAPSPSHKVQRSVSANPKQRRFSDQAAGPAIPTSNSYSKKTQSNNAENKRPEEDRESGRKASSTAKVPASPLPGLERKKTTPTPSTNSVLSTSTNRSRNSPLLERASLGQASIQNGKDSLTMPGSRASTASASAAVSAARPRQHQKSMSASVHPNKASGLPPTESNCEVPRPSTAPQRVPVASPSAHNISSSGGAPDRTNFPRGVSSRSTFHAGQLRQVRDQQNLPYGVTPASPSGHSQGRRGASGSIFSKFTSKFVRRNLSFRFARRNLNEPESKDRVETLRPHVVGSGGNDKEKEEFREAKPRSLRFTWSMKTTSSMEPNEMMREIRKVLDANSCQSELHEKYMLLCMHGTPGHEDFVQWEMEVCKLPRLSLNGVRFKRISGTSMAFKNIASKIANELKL
# Sequence of Death-associated protein kinase 1 (Homo sapiens) (P53355 whole entry, looked up): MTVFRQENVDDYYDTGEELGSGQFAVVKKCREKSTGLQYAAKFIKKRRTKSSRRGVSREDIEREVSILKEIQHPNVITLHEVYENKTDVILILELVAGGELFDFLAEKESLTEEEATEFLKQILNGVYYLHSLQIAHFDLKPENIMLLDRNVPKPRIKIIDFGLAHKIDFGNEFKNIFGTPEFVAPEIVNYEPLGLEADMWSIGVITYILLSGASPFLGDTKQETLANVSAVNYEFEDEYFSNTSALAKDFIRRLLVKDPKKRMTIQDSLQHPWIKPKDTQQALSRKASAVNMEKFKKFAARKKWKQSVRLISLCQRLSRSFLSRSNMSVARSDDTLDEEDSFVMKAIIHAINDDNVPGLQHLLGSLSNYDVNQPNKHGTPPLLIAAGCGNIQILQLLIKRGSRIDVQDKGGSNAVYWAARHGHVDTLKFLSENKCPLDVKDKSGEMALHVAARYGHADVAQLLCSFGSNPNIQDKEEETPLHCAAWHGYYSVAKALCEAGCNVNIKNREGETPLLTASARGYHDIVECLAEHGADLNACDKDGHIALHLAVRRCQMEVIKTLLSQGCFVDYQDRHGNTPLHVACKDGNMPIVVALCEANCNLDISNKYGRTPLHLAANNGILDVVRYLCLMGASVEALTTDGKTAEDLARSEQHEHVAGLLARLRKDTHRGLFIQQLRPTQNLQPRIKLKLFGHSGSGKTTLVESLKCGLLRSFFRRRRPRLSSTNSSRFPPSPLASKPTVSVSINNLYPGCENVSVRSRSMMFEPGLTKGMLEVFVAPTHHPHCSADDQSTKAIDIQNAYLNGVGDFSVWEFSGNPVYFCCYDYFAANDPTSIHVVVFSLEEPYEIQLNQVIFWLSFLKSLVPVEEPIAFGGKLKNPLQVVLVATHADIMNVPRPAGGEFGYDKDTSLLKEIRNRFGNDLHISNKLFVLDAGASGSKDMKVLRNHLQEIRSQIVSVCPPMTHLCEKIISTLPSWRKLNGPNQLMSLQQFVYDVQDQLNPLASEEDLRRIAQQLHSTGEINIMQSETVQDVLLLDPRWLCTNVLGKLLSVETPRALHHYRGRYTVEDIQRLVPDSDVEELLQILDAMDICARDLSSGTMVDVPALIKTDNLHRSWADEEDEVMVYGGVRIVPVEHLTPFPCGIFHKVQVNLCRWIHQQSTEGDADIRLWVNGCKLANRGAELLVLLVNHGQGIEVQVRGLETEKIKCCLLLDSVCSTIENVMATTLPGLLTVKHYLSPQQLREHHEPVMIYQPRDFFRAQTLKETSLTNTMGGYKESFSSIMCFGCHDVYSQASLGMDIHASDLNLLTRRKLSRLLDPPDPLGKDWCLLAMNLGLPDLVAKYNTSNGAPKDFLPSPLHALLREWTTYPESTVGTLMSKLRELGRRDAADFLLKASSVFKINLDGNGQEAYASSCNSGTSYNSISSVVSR
SMILES,inhibition [1] [%],inhibition [2] [%],inhibition [3] [%],inhibition [4] [%],inhibition [5] [%],inhibition [6] [%],inhibition [7] [%],inhibition [8] [%],inhibition [9] [%],inhibition [10] [%],inhibition [11] [%],inhibition [12] [%],inhibition [13] [%],inhibition [14] [%],inhibition [15] [%],inhibition [16] [%],inhibition [17] [%],inhibition [18] [%],inhibition [19] [%],inhibition [20] [%]
CC1=C(C(=O)Nc2ccc3[nH]ncc3c2)C(c2ccc3ccccc3c2)CC(=O)N1 (stereo unspecified),0.51,0.76,-1.57,0.66,0.45,0.74,2.13,1.86,3.48,0.58,4.13,0.19,1.73,3.7,6.22,3.03,5.77,1.21,3.81,-0.71
CCn1c(-c2nonc2N)nc2c(C#CC(C)(C)O)nc(CN3CCCC3)cc21,-0.31,6.66,-1.42,-0.49,-0.42,-1.48,-0.59,4.99,12,4.42,15.4,3.5,7.13,1.68,5.55,-0.28,0.88,-0.06,1.84,3.94
COc1cccc(-n2ncc3c(N/N=C/c4cccc(F)c4)ncnc32)c1,-1.39,-4.3,1.59,-0.12,0.02,1.02,0.04,2.19,6.35,0.17,-1.64,1.82,5.56,4.24,11,2.81,11.8,1.92,6.42,0.05
COc1cc2ncn(-c3cc(OCc4ccccc4C(F)(F)F)c(C(N)=O)s3)c2cc1OC,-4.22,-2.49,-0.6,2.27,1.47,4.71,4.41,4.83,22.1,5.55,21.5,5.05,18.4,5.92,10.3,2.99,7.06,2.21,7.89,2.29
COc1cc2c(cc1Nc1nc(N3CCc4ccccc43)c3cc[nH]c3n1)N(C(=O)CN(C)C)CC2,5.32,-0.1,-1.1,1.24,1.57,1.99,0.18,1.84,3.15,4.35,6.25,0.37,1.93,1.9,2.27,1.09,5.08,0.08,7.67,1.14
CNC(=O)c1cncc(/C=C/c2c(Cl)cccc2Cl)c1,0.5,-4.5,-0.73,0.7,2.98,2.14,1.96,2.05,2.47,1.82,3.1,1.49,3.08,6.04,14.7,1.63,6.73,3.42,16.3,1
COc1ccc(-c2ccncc2)cc1C(N)=O,12.2,-0.69,3.38,5.44,6.42,9.46,12.5,2.8,4.12,3.29,5.66,1.72,2.64,3.65,8.7,2.15,5.97,0.23,6.75,–
CCn1c(-c2nonc2N)nc2ccncc21,2.7,-2.35,-1.48,-0.18,0.49,0.85,1.7,0.76,-0.05,0.13,1.4,1.33,2.78,-0.81,2.39,1.17,3.2,0.41,3.51,-1.74
Cc1cccc(-c2n[nH]cc2-c2ccc3ncccc3n2)n1,0.85,–,-5.57,0.61,-0.07,0.58,2.89,1,1.95,-0.37,0.24,-0.19,-0.68,1.01,4.06,0.44,2.25,0.2,3.14,-0.96
Cc1nnc(-c2ccc(C)c(-c3ccc(C(=O)Nc4cccc(C#N)c4)cc3)c2)o1,2.66,0.99,–,1.02,0.1,5.27,16.3,1.96,4.25,2.09,4.82,0.41,1.13,-0.46,6.64,1.54,4.88,0.9,3.32,-1.11
CS(=O)(=O)CCN(CC#N)Cc1ccc(-c2ccc3ncnc(Nc4ccc(OCc5cccc(F)c5)c(Cl)c4)c3c2)o1,-1.52,-4.32,-2.59,0.26,0.64,0.54,-0.02,0.76,-0.29,–,-0.24,0.8,-0.12,3.85,8.4,1.32,5.64,2.33,11.5,-0.92
O=C1Nc2ccc(C(=O)c3ccco3)cc2C1=Cc1cc(Cl)c(O)c(Cl)c1,–,1,6.57,1.24,0.24,3.31,2.14,3.54,14.2,4.74,8.65,1.71,6.69,4.89,17.8,4.13,11.5,6.52,34.7,2.14
CS(=O)(=O)CCNCc1ccc(-c2ccc3ncnc(Nc4ccc(OCc5ccccc5)c(Cl)c4)c3c2)o1,–,-1.35,3.26,-3.32,-3.36,-5.03,-4.68,0.39,1.89,0.63,1.81,0.94,1.91,2.31,3.16,2.34,6.26,1.96,9.71,0.91
COc1ccccc1Nc1ncc(-c2ccccc2)o1,-4.43,2.18,0.52,-0.33,-1.84,0.93,1.35,2.73,5.68,4.5,4.87,2.98,4.33,4.62,8.09,4.22,5.88,1.93,7.25,0.41
CN(C)c1cc2c(Nc3ccc4nc(Cc5ccccc5)[nH]c4c3)ncnc2cn1,7.51,1.19,1.22,2.01,2.85,4.79,4.13,3.62,5.59,3.84,5,2.82,3,6.98,11.4,3.69,8.7,0.92,4.05,0.6
Nc1ncnc2occ(-c3ccc(NC(=O)Nc4cc(C(F)(F)F)cc(C(F)(F)F)c4)cc3)c12,3.18,0.95,1.34,0.92,0.1,2.58,4.92,0.83,-0.19,3.3,2.35,1.32,1.47,0.21,–,3.24,12.2,0.38,7.49,-1.98
CC(=O)Nc1cccc(C#Cc2cncnc2Nc2ccc(OCc3cccc(F)c3)c(Cl)c2)n1,7.63,5.73,7.65,2.15,2.54,5.56,5.33,1.05,1.12,0.78,3.05,0.52,0.84,-2.29,-2.61,0.9,18.7,3.48,14.3,1.78
NC(=O)c1cccc(Nc2nccc(Nc3cccc4[nH]ncc34)n2)c1,0.2,–,0.29,-2.49,-2.06,-2.55,-2.42,-1.84,11.7,2.03,11.9,1.34,11.8,-1.78,8.97,0.69,25.3,0.64,23.7,0.92
NS(=O)(=O)c1ccc(N/N=C2\C(=O)Nc3ccc(C(=O)NCCc4c[nH]cn4)cc32)cc1,12.4,1.45,0.59,2.48,2.03,3.95,3.57,16,61.4,8.6,49.1,11.8,56.3,82,98,2.81,4.11,1.48,4.85,7.88
CS(=O)(=O)CCNCc1ccc(-c2ccc3ncnc(Nc4ccc(OCc5cccc(F)c5)c(C(F)(F)F)c4)c3c2)o1,12.3,3.73,0.98,4.67,4.5,10,11.2,3.68,3.33,1.95,-2.72,1.59,-0.39,4.21,3.14,3.81,9.5,3.07,10.4,2.7
Nc1ncnc2occ(-c3ccc(NC(=O)Nc4cccc(C(F)(F)F)c4)cc3)c12,4.16,0.41,1.61,3.79,3.15,9.11,20.7,3.95,8.44,3.75,5.23,2.8,4.23,3.16,–,11.2,38.7,9.53,53.9,1.27
